The values that follow come from publication PMC5540273 (PLoS ONE, 2017).

Among the test systems are ZAK; ZAP70; p38-delta.
What all share (settings): concentration: 1 μM,replicates: in singlicate; n = 1
Another assay has as its system T1, p38-alpha.
T1 construct: gene MAPK14

In a further assay the test system is T2, p38-beta.
T2 construct: gene MAPK11

The test system of the next assay is T3, p38-gamma.
T3 construct: gene MAPK12
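Further: KINOMEscan kinase panel screen.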

In the case of `Cc1cccc2c(-c3ccncc3)c(-c3ccc(F)cc3)nn12.Cl` [GW461487], the “%Inh” value in the assay with ZAK stood at 0%; in the assay on ZAP70 it was 5%; in the assay on p38-alpha, 98.3%; with p38-beta, 22%; in the assay on p38-delta, 39%; in the assay on p38-gamma, 17%.

For the compound `CN1CCN(CCCNc2nccc(-c3c(-c4ccc(F)cc4)nn4cc(C(N)=O)ccc34)n2)CC1` [GW622475], the “%Inh” value is recorded as 31% with ZAK; 0% in the assay on ZAP70; 99.9% in the assay with p38-alpha; 79% in the assay with p38-beta; 26% in the assay with p38-delta; 13% with p38-gamma.

Take `Cc1ccc(Nc2ccnc(Nc3ccc4c(c3)CS(=O)(=O)C4)n2)cc1O.Cl` [GW579362]: the “%Inh” value in the assay with ZAK was found to be 56%; in the assay on ZAP70, 37%; in the assay with p38-alpha, 96.8%; in the assay with p38-beta it was 85%; in the assay with p38-delta, 99.8%; in the assay on p38-gamma, 23%.

With `CS(=O)(=O)Nc1ccc(-c2ccnc3[nH]ccc23)cc1` [GSK993273], the “%Inh” value in the assay with ZAK came out at 13%; in the assay on ZAP70, 0%; with p38-alpha, 0%; in the assay on p38-beta, 0%; in the assay on p38-delta it was 48%; in the assay with p38-gamma, 41%.

Regarding `Cn1ccc2ncnc(Oc3ccc(NC(=O)Nc4cnn(C(C)(C)C)c4)c(Cl)c3)c21`, the “%Inh” value amounted to 0% with ZAK; 6% in the assay with ZAP70; 91.6% in the assay on p38-alpha; 28% in the assay with p38-beta; 3% in the assay on p38-delta; 24% in the assay on p38-gamma.

Turning to `O=c1[nH]cc(-c2ccc(O)cc2)c2sc(-c3ccncc3)cc12` [GSK1033723], the “%Inh” value with ZAK is listed as 1%; in the assay on ZAP70, 0%; in the assay with p38-alpha, 0%; in the assay on p38-beta, 0%; with p38-delta, 0%; in the assay with p38-gamma, 26%.

On to `COc1cc2c(Nc3ccc(NC(=O)c4ccccc4)cc3)ncnc2cc1OCCCN1CCOCC1` [GSK301329], for which the “%Inh” value in the assay on ZAK stood at 8%; with ZAP70, 0%; in the assay with p38-alpha, 0%; in the assay with p38-beta, 0%; with p38-delta, 11%; with p38-gamma, 0%.

`CCCC(=O)Nc1n[nH]c2ncccc12` [SB-601436]: the “%Inh” value in the assay with ZAK came out at 20%; with ZAP70, 0%; in the assay on p38-alpha it was 0%; in the assay on p38-beta, 0%; in the assay on p38-delta, 0%; in the assay on p38-gamma it was 13%.

`CN(c1cccc(CNc2nc(Nc3ccc4c(c3)CC(=O)N4)ncc2C(F)(F)F)c1)S(C)(=O)=O`: the “%Inh” value in the assay on ZAK is 0%; in the assay with ZAP70 it was 0%; in the assay on p38-alpha it was 0%; with p38-beta, 0%; in the assay with p38-delta it was 11%; with p38-gamma it was 9%.

Consider `CCN1CCN(CCCC(=O)Nc2n[nH]c3nc(-c4ccc(O)cc4)c(Br)cc23)CC1` [SB-731579], for which the “%Inh” value with ZAK stood at 0%; in the assay on ZAP70 it was 0%; in the assay with p38-alpha, 2%; in the assay on p38-beta, 0%; in the assay on p38-delta it was 30%; in the assay with p38-gamma, 0%.

As for `Cl.Cl.NC[C@H](CC1CCCCC1)NC(=O)c1ccc(-c2ccnc3[nH]ccc23)s1` [GSK1581428], the “%Inh” value in the assay with ZAK is listed as 0%; in the assay on ZAP70, 0%; with p38-alpha, 0%; in the assay with p38-beta, 0%; in the assay with p38-delta it was 7%; in the assay with p38-gamma it was 13%.

Consider `O=C1NCCc2[nH]c(-c3ccncc3)cc21`, for which the “%Inh” value in the assay on ZAK came out at 20%; in the assay with ZAP70, 0%; in the assay with p38-alpha, 2%; in the assay with p38-beta, 27%; in the assay on p38-delta, 62%; in the assay on p38-gamma it was 26%.

Regarding `CN1CCN(CCNc2nc3cc(Oc4ccc(NC(=O)Nc5cc(C(F)(F)F)ccc5F)cc4)ccc3[nH]2)CC1.Cl.Cl` [GW768504], the “%Inh” value is 2% in the assay on ZAK; 12% with ZAP70; 0% with p38-alpha; 7% in the assay with p38-beta; 0% in the assay on p38-delta; 27% in the assay on p38-gamma.

Take `OCCn1cc(-c2cnc3nnn(Cc4ccc5ncccc5c4)c3n2)cn1`: the “%Inh” value in the assay with ZAK is listed as 0%; with ZAP70, 0%; with p38-alpha it was 0%; in the assay with p38-beta it was 20%; in the assay on p38-delta, 0%; in the assay with p38-gamma, 0%.

As for `Cc1ccn2nc(-c3ccc(F)cc3)c(-c3ccncc3)c2c1.Cl` [GW457859], the “%Inh” value is recorded as 0% in the assay on ZAK; 0% in the assay with ZAP70; 99.7% with p38-alpha; 18% with p38-beta; 52% in the assay with p38-delta; 30% with p38-gamma.

Consider `Cn1ccc2ncnc(Oc3ccc(NC(=O)Nc4cc(C(C)(C)C)on4)c(Cl)c3)c21`, for which the “%Inh” value in the assay on ZAK came to 87%; in the assay on ZAP70 it was 0%; in the assay with p38-alpha, 97.2%; with p38-beta, 78%; in the assay on p38-delta, 36%; in the assay with p38-gamma, 56%.

`CS(=O)(=O)c1cccc(CNc2nc(Nc3ccc4c(c3)[C@@H]3C[C@@H]4CNC3=O)ncc2C(F)(F)F)c1`: the “%Inh” value with ZAK is recorded as 0%; in the assay on ZAP70 it was 58%; with p38-alpha, 0%; in the assay with p38-beta it was 0%; with p38-delta, 69%; with p38-gamma, 10%.

As for `NC(=O)Nc1sc(-c2ccc(F)cc2)cc1C(N)=O` [GW789449], the “%Inh” value came out at 21% with ZAK; 5% in the assay on ZAP70; 6% in the assay with p38-alpha; 0% in the assay on p38-beta; 0% with p38-delta; 16% in the assay on p38-gamma.

For the compound `COC(=O)c1cccc(NC(=O)NC2CCN(c3ccnc(Nc4cc(OC)c(OC)c(OC)c4)n3)C2)c1` (stereo not drawn) [GSK1379767], the “%Inh” value worked out at 3% in the assay on ZAK; 17% in the assay with ZAP70; 37% in the assay with p38-alpha; 0% in the assay on p38-beta; 22% in the assay with p38-delta; 0% in the assay on p38-gamma.

As to `Cc1ccc(C(=O)Nc2ccc(Oc3ccc4nc(NC(=O)C5CC5)cn4c3)c(F)c2)c(=O)n1-c1ccccc1`, the “%Inh” value in the assay on ZAK was found to be 96.1%; in the assay with ZAP70, 0%; in the assay on p38-alpha, 0%; in the assay on p38-beta, 0%; in the assay on p38-delta, 0%; with p38-gamma it was 34%.

As to `COc1cccc(C2=C(Nc3cccc(Cl)c3)C(=O)NC2=O)c1` [SB-341556], the “%Inh” value in the assay on ZAK is given as 16%; in the assay with ZAP70, 1%; in the assay with p38-alpha it was 0%; in the assay on p38-beta it was 0%; in the assay with p38-delta it was 11%; in the assay with p38-gamma, 0%.

With `Cn1ccc2ncnc(Oc3ccc(NC(=O)Nc4ccnc(C(F)(F)F)c4)c(Cl)c3)c21`, the “%Inh” value in the assay on ZAK turned out to be 17%; with ZAP70 it was 0%; with p38-alpha, 18%; in the assay on p38-beta, 0%; in the assay on p38-delta, 25%; with p38-gamma it was 0%.

For `Cc1cccc(-c2nc(Nc3ccncc3)c3sccc3n2)n1` [GW869641], the “%Inh” value with ZAK turned out to be 27%; with ZAP70, 14%; in the assay with p38-alpha, 31%; with p38-beta, 17%; in the assay with p38-delta, 0%; in the assay on p38-gamma it was 32%.

Take `CC(=O)c1c(-c2ccncc2)[nH]c(-c2ccncc2)c1C` [GW493036]: the “%Inh” value with ZAK worked out at 34%; in the assay with ZAP70, 48%; in the assay with p38-alpha, 34%; with p38-beta it was 0%; in the assay with p38-delta, 49%; with p38-gamma, 19%.

Consider `CSc1nccc(-c2c(-c3ccc(F)cc3)ncn2CCCN2CCOCC2)n1.Cl` [SB-217146], for which the “%Inh” value in the assay on ZAK worked out at 0%; with ZAP70 it was 8%; in the assay with p38-alpha it was 67%; in the assay with p38-beta, 0%; in the assay on p38-delta, 0%; in the assay on p38-gamma, 2%.

Consider `CC(=O)Nc1nc2cnc(Nc3cc(NC(=O)c4cccc(CC(C)(C)C#N)c4)ccc3C)nc2s1`, for which the “%Inh” value stood at 0% in the assay on ZAK; 5% in the assay on ZAP70; 100% in the assay with p38-alpha; 100% in the assay on p38-beta; 43% in the assay on p38-delta; 74% in the assay on p38-gamma.

For the compound `C[C@@H](Oc1cc(-n2cnc3cc(-c4cnn(C)c4)ccc32)sc1C(N)=O)c1ccccc1Cl` [GSK580432], the “%Inh” value is given as 6% in the assay with ZAK; 0% in the assay on ZAP70; 0% in the assay with p38-alpha; 0% with p38-beta; 0% in the assay on p38-delta; 0% in the assay on p38-gamma.

Consider `Nc1nccc(-c2ccc3c(N)n[nH]c3c2)n1` [GSK1034945], for which the “%Inh” value in the assay with ZAK is given as 1%; in the assay on ZAP70, 0%; in the assay on p38-alpha it was 0%; with p38-beta, 0%; in the assay on p38-delta it was 36%; with p38-gamma, 0%.

On to `COc1cccc(OC)c1C(=O)Nc1cccc(-c2nn3ccccc3c2-c2ccnc(Nc3cccc(F)c3)n2)c1` [GSK361065], for which the “%Inh” value with ZAK came out at 66%; in the assay on ZAP70, 0%; with p38-alpha it was 21%; in the assay on p38-beta, 90%; with p38-delta, 11%; in the assay with p38-gamma, 24%.

As to `Cn1ccc2ncnc(Oc3ccc(NC(=O)Nc4cccc(C(F)(F)F)c4)c(F)c3)c21`, the “%Inh” value with ZAK turned out to be 18%; in the assay on ZAP70, 1%; in the assay on p38-alpha, 12%; in the assay on p38-beta, 20%; in the assay on p38-delta it was 0%; with p38-gamma, 62%.

Take `CS(=O)c1ccc(-c2coc3ccc(-c4n[nH]c(=O)o4)cc23)cc1` (stereo not drawn): the “%Inh” value is 0% in the assay on ZAK; 1% in the assay with ZAP70; 10% in the assay with p38-alpha; 9% with p38-beta; 0% with p38-delta; 0% in the assay with p38-gamma.

On to `C[C@@H](Oc1cc(-n2cnc3cc(-c4ccncc4)ccc32)sc1C(N)=O)c1ccccc1Cl` [GSK479719], for which the “%Inh” value in the assay with ZAK worked out at 0%; in the assay on ZAP70, 15%; in the assay with p38-alpha, 71%; with p38-beta, 0%; in the assay on p38-delta it was 14%; in the assay with p38-gamma it was 0%.

As to `O=C(NCC1CC1)c1ccc(-c2cc(C(=O)NC3CC3)ccc2F)cc1` [GW810445], the “%Inh” value was found to be 0% with ZAK; 0% with ZAP70; 55% in the assay on p38-alpha; 0% with p38-beta; 0% in the assay with p38-delta; 29% with p38-gamma.

As for `CC(C)c1nc(-c2cccc(NS(=O)(=O)c3ccccc3)c2)c(-c2ccnc(Nc3ccc4c(c3)CN(C)CC4)n2)s1` [GSK1649598], the “%Inh” value is listed as 98.6% in the assay with ZAK; 7% in the assay on ZAP70; 91.5% in the assay on p38-alpha; 35% in the assay on p38-beta; 48% with p38-delta; 7% in the assay with p38-gamma.

On to `CN(c1ccccc1CNc1nc(Nc2ccc3c(c2)CC(=O)N3)ncc1C(F)(F)F)S(C)(=O)=O`, for which the “%Inh” value was 0% in the assay with ZAK; 0% with ZAP70; 0% with p38-alpha; 0% with p38-beta; 56% with p38-delta; 0% with p38-gamma.

In the case of `O=C(Nc1ccc(Oc2ccc3nc(NC(=O)C4CC4)cn3n2)c(F)c1)c1cccn(-c2ccccc2)c1=O`, the “%Inh” value in the assay on ZAK turned out to be 77%; in the assay with ZAP70, 0%; in the assay with p38-alpha it was 4%; in the assay with p38-beta it was 9%; in the assay with p38-delta it was 0%; in the assay with p38-gamma, 87%.

As for `C[C@@H]1CNc2c(sc3ccc4nc(-c5ccc(O)cc5)ccc4c23)C(=O)N1`, the “%Inh” value in the assay on ZAK is on record as 0%; in the assay with ZAP70, 0%; with p38-alpha, 5%; in the assay on p38-beta, 33%; with p38-delta it was 30%; in the assay with p38-gamma, 2%.
